Data as given in PubChem BioAssay (EPA / NIEHS).
Several values for one entry are separate records, joined by “and”; a condition that tells them apart may be missing. Equal values may be shown once. Records with an inconclusive call do not appear. Some compounds were tested as several samples or in several runs, with calls that do not always agree. Activity calls are given as the source filed them. How the source made its calls, unless noted: active means hit-call score of the fitted dose curve at least 0.9, where 1 is the maximum; inactive means score below 0.9.

What was measured:
[1] = molecular target: Nuclear respiratory factor 1 (Homo sapiens) (UniProt Q16656); test: ATG_NRF1_CIS: Attagene CIS-FACTORIAL HepG2 Assay for human Nuclear Respiratory Factor 1 (NRF1) Orphan Gene (AID 2282987); details: HepG2 NRF1 cis-element reporter, Attagene multiplex; actives raise or lower the signal
Nuclear respiratory factor 1 (Homo sapiens), sequence (Q16656 whole entry, looked up, the tested form may be a part): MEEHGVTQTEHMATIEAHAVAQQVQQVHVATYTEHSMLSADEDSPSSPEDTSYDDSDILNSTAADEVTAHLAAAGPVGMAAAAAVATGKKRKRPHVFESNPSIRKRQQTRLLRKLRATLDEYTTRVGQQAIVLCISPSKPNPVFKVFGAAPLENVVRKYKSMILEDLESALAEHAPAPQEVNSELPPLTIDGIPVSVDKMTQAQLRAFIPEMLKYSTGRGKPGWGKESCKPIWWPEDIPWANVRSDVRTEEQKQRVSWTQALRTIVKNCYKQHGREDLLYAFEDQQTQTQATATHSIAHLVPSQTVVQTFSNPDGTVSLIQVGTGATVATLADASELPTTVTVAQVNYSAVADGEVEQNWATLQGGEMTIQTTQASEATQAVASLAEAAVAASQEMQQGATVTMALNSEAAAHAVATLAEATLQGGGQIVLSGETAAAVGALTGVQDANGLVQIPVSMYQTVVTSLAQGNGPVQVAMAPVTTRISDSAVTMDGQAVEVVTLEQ
Summary of the method: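 Cells (HepG2, transient MRTU transfection) are exposed to compound for 24 h, then RNA isolated and reporter mRNA amplified and fluorescently labelled. Fragments are separated by capillary electrophoresis; signal change is fitted bidirectionally relative to DMSO.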

[2] = ATG_NFI_CIS: Attagene CIS-FACTORIAL HepG2 Assay for human Nuclear Factor I (NFI) (AID 2282989); details: HepG2 cis-regulatory reporter, NFI response element transcription; actives raise or lower the signal
Summary of the method: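 HepG2 cells transiently transfected with cis-element-driven multiplexed reporter transcription units, dosed for 24 h. Reporter mRNA quantified by RT-PCR, fluorescent labelling, HpaI digestion and capillary electrophoresis; bidirectional fit versus DMSO baseline.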

[3] = molecular target: Myc proto-oncogene protein (Homo sapiens) (UniProt P01106); test: ATG_Myc_CIS: Attagene CIS-FACTORIAL HepG2 Assay for human Myelocytomatosis (Myc) Proto-Oncogene Transcription Factor (AID 2282990); details: HepG2, Attagene cis-reporter transcription factor activity; actives raise or lower the signal
Myc proto-oncogene protein (Homo sapiens), sequence (P01106 whole entry, looked up): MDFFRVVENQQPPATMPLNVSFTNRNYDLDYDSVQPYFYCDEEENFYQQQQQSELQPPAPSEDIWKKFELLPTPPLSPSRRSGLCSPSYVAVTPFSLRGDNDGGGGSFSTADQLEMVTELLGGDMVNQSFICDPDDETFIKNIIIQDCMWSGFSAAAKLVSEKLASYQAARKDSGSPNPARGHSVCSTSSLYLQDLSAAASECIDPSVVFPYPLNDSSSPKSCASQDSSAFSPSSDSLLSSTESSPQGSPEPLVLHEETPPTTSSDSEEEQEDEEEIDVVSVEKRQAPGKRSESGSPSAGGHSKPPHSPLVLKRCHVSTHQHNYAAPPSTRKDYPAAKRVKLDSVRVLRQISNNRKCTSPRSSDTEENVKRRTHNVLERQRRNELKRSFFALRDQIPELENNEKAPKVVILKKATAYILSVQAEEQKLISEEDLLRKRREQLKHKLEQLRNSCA
Summary of the method: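 HepG2 cells transiently transfected with multiple cis-promoter-driven reporter transcription units, so endogenous TF activity is read. After 24 h compound exposure, reporter mRNA was quantified by RT-PCR, 6-FAM labelling, HpaI digestion and capillary electrophoresis; bidirectional fit versus DMSO.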

[4] = ATG_NF_kB_CIS: Attagene CIS-FACTORIAL HepG2 Assay for human Nuclear Factor Kappa B (NF-kB) (AID 2282991); details: HepG2 Attagene cis-factorial NF-kB reporter mRNA; actives raise or lower the signal
Summary of the method: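 Measures mRNA induction of an NF-kB-responsive cis-element reporter in HepG2 cells transfected with multiple reporter units, sampled 24 h post-dosing; quantified by fluorescence after RT-PCR and capillary electrophoresis, fitted for activation or inhibition against DMSO.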

[5] = ATG_NRF2_ARE_CIS: Attagene CIS-FACTORIAL HepG2 Assay for human Nuclear Factor Erythroid 2 Related Factor 2 (NFR2) response to Antioxidant Response Elements (ARE) (AID 2282992); details: HepG2 Attagene ARE/NRF2 reporter, transcription factor activity; actives raise or lower the signal;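 on AC50: reporter mRNA level measured by RT-PCR and capillary electrophoresis fluorescence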
Summary of the method: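 HepG2 cells transiently transfected with multiplexed cis-regulated reporter transcription units measure endogenous transcription factor activity. Reporter mRNA at 24 h is quantified by RT-PCR, fluorescent labelling and capillary electrophoresis, with bidirectional fitting relative to DMSO.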

[6] = ATG_Oct_MLP_CIS: Attagene CIS-FACTORIAL HepG2 Assay for human Octamer-Binding Transcription Factor (Oct) (AID 2282993); details: HepG2 Attagene cis-factorial Oct reporter, mRNA; actives raise or lower the signal
Summary of the method: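 HepG2 cells transiently transfected with cis-promoter-driven multiplexed reporter transcription units, dosed for 24 h. Reporter mRNA quantified by RT-PCR, fluorescent labelling, HpaI digestion and capillary electrophoresis; bidirectional fits versus DMSO baseline.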

[7] = molecular target: Cellular tumor antigen p53 (Homo sapiens) (UniProt P04637); test: ATG_p53_CIS: Attagene CIS-FACTORIAL HepG2 Assay for human p53 Transcription Factor (AID 2282994); details: HepG2 p53 cis-element reporter, Attagene mRNA; actives raise or lower the signal
Cellular tumor antigen p53 (Homo sapiens), sequence (P04637 whole entry, looked up): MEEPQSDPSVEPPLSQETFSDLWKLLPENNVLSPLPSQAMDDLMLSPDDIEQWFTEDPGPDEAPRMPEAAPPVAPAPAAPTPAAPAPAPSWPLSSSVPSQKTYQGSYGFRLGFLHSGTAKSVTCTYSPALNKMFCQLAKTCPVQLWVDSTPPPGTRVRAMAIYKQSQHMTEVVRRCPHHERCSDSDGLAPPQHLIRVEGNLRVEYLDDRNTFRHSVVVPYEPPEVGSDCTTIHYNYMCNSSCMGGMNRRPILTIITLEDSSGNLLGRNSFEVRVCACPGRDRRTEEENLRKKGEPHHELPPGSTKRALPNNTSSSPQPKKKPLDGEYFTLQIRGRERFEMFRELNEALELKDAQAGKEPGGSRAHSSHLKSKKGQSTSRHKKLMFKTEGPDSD
Summary of the method: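 HepG2 cells transiently transfected with multiplexed cis-regulated reporter transcription units read endogenous TF activity. After 24 h compound exposure, reporter mRNA was quantified by RT-PCR, fluorescent labelling, HpaI digestion and capillary electrophoresis; bidirectional fits versus DMSO baseline.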

[8] = BSK_3C_TissueFactor: BioMAP Diversity Plus: 3C Assay for Tissue Factor Biomarker Activity (AID 2282997); details: BioMAP 3C HUVEC, tissue factor biomarker readout; actives raise or lower the signal
Summary of the method: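 HUVEC were treated 24 h, then surface tissue factor measured by ELISA and fitted bidirectionally against DMSO. Parallel SRB total-protein staining assessed overt cytotoxicity at the same time point.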

[9] = BSK_3C_uPAR: BioMAP Diversity Plus: 3C Assay for Urokinase-type plasminogen activator receptor (uPAR) Biomarker Activity (AID 2282998); details: BioMAP 3C HUVEC, uPAR biomarker ELISA; actives raise or lower the signal
Summary of the method: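 Human umbilical vein endothelial primary cells were exposed to test chemical for 24 h. Cell-surface uPAR was then quantified by ELISA, and responses were fitted bidirectionally against DMSO as negative control and baseline.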

[10] = BSK_3C_VCAM1: BioMAP Diversity Plus: 3C Assay for Vascular cell adhesion molecule 1 (VCAM1) Biomarker Activity (AID 2282999); details: BioMAP 3C HUVEC, VCAM1 ELISA, cytokine-stimulated; actives raise or lower the signal
Summary of the method: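 Human umbilical vein endothelial cells were dosed with compound for 24 h, after which cell-surface VCAM-1 was quantified by ELISA. Bidirectional curve fitting used DMSO as negative control and activity baseline.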

[11] = molecular target: human Peroxisome Proliferator-activated Receptor alpha (PPARa), PPARA (gene 5465) (UniProt Q07869); test: ATG_PPARa_TRANS: Attagene TRANS-FACTORIAL HepG2 Assay for human Peroxisome Proliferator-activated Receptor alpha (PPARa) (AID 2283001; active means hit-call score of the fitted dose curve at least 0.9, where 1 is the maximum)
human Peroxisome Proliferator-activated Receptor alpha (PPARa), PPARA (gene 5465), sequence (Q07869 whole entry, looked up, the tested form may be a part): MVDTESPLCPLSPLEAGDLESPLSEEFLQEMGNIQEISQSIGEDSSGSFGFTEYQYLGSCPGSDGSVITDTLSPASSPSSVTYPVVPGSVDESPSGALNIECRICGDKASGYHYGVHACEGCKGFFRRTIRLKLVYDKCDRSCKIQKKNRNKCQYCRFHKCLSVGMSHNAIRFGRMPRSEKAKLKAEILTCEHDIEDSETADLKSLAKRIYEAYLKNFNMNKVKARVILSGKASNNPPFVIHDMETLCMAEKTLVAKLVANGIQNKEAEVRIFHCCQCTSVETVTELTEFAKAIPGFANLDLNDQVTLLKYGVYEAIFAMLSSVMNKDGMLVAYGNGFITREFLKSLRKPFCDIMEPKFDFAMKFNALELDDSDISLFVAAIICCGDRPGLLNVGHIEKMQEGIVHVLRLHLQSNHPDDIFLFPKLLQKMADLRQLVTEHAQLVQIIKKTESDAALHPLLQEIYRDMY
Summary of the method: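 Gain-of-signal endpoint: reporter mRNA induction relative to DMSO, detected by fluorescent RT-PCR and capillary electrophoresis. HepG2 cells transiently carried GAL4-UAS-driven reporter units plus NR-Gal4 fusion; exposure lasted 24 h.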

[12] = read-out: Intercellular Adhesion Molecule 1 (ICAM1), ICAM1 (gene 3383); test: BSK_3C_ICAM1: BioMAP Diversity Plus: 3C Assay for Intercellular Adhesion Molecule 1 (ICAM1) Biomarker Activity (AID 2283003); details: primary human endothelial cells (HUVEC); actives raise or lower the signal
Summary of the method: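 ICAM-1 levels measured by ELISA after HUVEC cultures in the 3C system had been dosed for 24 h. Gain or loss of signal relative to DMSO was fitted in both directions.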

[13] = BSK_3C_Proliferation: Cell Proliferation Assessment in the BioMAP Diversity Plus: 3C Assay (AID 2283006); details: primary human endothelial cells (HUVEC);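 on AC50: potency may reflect either rise or fall in cell number versus DMSO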
Summary of the method: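 Read-out is total protein by SRB absorbance at 560 nm, taken as a proxy for relative cell number. Primary human umbilical vein endothelium cultured below confluence was dosed for 48 h, TCA-fixed and SRB-stained; curves were fitted bidirectionally versus DMSO.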

[14] = molecular target: Peroxisome proliferator-activated receptor gamma (Homo sapiens) (UniProt P37231); test: ATG_PPARg_TRANS: Attagene TRANS-FACTORIAL HepG2 Assay for human Peroxisome Proliferator-activated Receptor-gamma (PPARg) (AID 2283007; active means hit-call score of the fitted dose curve at least 0.9, where 1 is the maximum)
Peroxisome proliferator-activated receptor gamma (Homo sapiens), sequence (P37231 whole entry, looked up, the tested form may be a part): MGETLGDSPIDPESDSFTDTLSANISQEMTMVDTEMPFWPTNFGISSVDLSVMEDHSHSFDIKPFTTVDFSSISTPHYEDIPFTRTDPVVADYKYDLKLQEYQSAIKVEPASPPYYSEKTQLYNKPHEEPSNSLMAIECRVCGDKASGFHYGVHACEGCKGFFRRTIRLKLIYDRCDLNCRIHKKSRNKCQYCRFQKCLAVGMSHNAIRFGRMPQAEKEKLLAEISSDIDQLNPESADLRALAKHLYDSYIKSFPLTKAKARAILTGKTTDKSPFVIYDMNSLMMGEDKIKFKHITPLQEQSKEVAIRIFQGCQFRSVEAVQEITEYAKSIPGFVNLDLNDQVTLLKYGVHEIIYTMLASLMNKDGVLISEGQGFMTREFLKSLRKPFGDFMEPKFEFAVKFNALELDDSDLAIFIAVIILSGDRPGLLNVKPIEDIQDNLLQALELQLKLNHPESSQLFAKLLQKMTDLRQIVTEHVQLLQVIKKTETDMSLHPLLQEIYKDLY
Summary of the method: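 Gain-of-signal endpoint relative to DMSO, derived from reporter mRNA levels quantified by RT-PCR and capillary electrophoresis. Cells were HepG2 transiently expressing a chimeric NR-Gal4 construct with GAL4-UAS reporters, exposed to chemicals for 24 h.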

[15] = molecular target: Nuclear receptor subfamily 1 group I member 2 (Homo sapiens) (UniProt O75469); test: ATG_PXR_TRANS: Attagene TRANS-FACTORIAL HepG2 Assay for human Pregnane X Receptor (PXR) (AID 2283008; active means hit-call score of the fitted dose curve at least 0.9, where 1 is the maximum)
Nuclear receptor subfamily 1 group I member 2 (Homo sapiens), sequence (O75469 whole entry, looked up, the tested form may be a part): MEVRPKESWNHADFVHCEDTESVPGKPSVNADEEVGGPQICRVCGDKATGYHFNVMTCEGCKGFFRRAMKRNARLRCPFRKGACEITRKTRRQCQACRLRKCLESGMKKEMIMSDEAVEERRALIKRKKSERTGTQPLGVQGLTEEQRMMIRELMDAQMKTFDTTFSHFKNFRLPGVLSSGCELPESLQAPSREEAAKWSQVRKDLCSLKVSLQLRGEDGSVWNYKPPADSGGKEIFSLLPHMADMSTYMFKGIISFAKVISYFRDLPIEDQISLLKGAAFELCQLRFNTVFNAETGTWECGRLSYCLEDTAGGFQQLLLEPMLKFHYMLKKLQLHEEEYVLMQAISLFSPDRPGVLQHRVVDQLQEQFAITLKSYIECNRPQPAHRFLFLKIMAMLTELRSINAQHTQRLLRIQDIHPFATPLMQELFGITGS
Summary of the method: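 HepG2 cells transiently transfected with multiple reporter units, here a PXR-GAL4 chimera driving a GAL4-UAS reporter; 24 h compound exposure. Reporter mRNA measured by RT-PCR, FAM labelling and capillary electrophoresis; gain of signal fitted against DMSO baseline.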

[16] = molecular target: human Retinoic Acid Receptor gamma (RARg), RARG (gene 5916) (UniProt P13631); test: ATG_RARg_TRANS: Attagene TRANS-FACTORIAL HepG2 Assay for human Retinoic Acid Receptor gamma (RARg) (AID 2283009; active means hit-call score of the fitted dose curve at least 0.9, where 1 is the maximum)
human Retinoic Acid Receptor gamma (RARg), RARG (gene 5916), sequence (P13631 whole entry, looked up): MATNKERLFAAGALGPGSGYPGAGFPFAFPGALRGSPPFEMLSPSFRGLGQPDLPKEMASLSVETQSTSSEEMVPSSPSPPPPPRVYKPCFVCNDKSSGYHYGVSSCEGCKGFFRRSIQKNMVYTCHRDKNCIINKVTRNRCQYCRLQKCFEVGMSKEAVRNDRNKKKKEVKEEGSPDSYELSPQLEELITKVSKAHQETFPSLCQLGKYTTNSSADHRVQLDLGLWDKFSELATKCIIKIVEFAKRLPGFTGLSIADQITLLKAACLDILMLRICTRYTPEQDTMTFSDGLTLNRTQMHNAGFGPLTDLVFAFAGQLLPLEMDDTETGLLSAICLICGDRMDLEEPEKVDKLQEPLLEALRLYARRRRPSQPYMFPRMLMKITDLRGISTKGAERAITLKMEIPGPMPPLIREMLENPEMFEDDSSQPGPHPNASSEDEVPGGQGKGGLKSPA
Summary of the method: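 Transient transfection of HepG2 with multi-reporter constructs, then 24 h chemical treatment. Total RNA isolated, reverse-transcribed, PCR-amplified, fluorescently labelled and resolved by capillary electrophoresis; activity scored as mRNA induction versus DMSO.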

[17] = molecular target: human Peroxisome Proliferator-activated Receptor delta (PPARd), PPARD (gene 5467) (UniProt Q03181); test: ATG_PPARd_TRANS: Attagene TRANS-FACTORIAL HepG2 Assay for human Peroxisome Proliferator-activated Receptor delta (PPARd) (AID 2283002; active means hit-call score of the fitted dose curve at least 0.9, where 1 is the maximum)
human Peroxisome Proliferator-activated Receptor delta (PPARd), PPARD (gene 5467), sequence (Q03181 whole entry, looked up, the tested form may be a part): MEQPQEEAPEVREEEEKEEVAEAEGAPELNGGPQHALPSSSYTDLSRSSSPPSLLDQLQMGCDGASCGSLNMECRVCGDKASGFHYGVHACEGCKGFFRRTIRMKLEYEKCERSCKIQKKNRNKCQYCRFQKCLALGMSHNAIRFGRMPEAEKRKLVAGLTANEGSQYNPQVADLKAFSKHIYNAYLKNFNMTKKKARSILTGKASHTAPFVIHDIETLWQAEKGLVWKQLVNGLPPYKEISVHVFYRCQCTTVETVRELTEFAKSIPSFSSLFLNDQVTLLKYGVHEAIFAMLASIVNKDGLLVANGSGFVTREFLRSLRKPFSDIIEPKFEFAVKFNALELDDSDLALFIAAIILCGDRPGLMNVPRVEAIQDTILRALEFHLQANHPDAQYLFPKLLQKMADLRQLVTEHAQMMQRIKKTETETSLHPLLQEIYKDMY
Summary of the method: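 HepG2 cells transiently transfected with multiplexed GAL4-UAS reporter units and exogenous chimeric NR-Gal4 proteins; 24 h compound exposure. Reporter mRNA measured by RT-PCR, 6-FAM labelling, HpaI digestion and capillary electrophoresis; gain of signal versus DMSO.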

[18] = BSK_4H_Eotaxin3: BioMAP Diversity Plus: 4H Assay for Eotaxin 3 Biomarker Activity (AID 2283000); details: primary human endothelial cells (HUVEC); actives raise or lower the signal
Summary of the method: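 Eotaxin-3 (CCL26) levels were measured by ELISA in HUVEC primary cultures 24 h post-dosing. Gain or loss of signal was fitted in both directions, with DMSO serving as baseline and negative control.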

[19] = molecular target: human Retinoic Acid Receptor beta (RARb), RARB (gene 5915) (UniProt P10826); test: ATG_RARb_TRANS: Attagene TRANS-FACTORIAL HepG2 Assay for human Retinoic Acid Receptor beta (AID 2283004; active means hit-call score of the fitted dose curve at least 0.9, where 1 is the maximum)
human Retinoic Acid Receptor beta (RARb), RARB (gene 5915), sequence (P10826 whole entry, looked up, the tested form may be a part): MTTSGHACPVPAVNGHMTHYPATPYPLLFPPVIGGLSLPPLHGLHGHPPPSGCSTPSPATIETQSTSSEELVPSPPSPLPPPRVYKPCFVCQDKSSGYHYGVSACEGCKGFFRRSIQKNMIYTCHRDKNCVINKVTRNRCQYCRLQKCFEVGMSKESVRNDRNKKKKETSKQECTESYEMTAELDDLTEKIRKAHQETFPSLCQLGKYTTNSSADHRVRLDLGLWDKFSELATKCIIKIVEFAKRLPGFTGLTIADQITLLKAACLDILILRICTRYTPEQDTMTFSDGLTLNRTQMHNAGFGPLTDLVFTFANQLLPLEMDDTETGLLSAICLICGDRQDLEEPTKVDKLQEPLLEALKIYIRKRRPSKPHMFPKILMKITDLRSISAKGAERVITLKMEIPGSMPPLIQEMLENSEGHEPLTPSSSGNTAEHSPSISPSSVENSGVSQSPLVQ
Summary of the method: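 HepG2 cells were transiently transfected with GAL4-UAS reporter units that report activity of exogenous chimeric NR-Gal4 proteins, then exposed to compound for 24 h. Reporter mRNA was quantified by RT-PCR with capillary electrophoresis fluorescence, as gain of signal over DMSO.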

[20] = molecular target: Retinoic acid receptor alpha (Homo sapiens) (UniProt P10276); test: ATG_RARa_TRANS: Attagene TRANS-FACTORIAL HepG2 Assay for human Retinoic Acid Receptor alpha (RARa) (AID 2283005; active means hit-call score of the fitted dose curve at least 0.9, where 1 is the maximum)
Retinoic acid receptor alpha (Homo sapiens), sequence (P10276 whole entry, looked up, the tested form may be a part): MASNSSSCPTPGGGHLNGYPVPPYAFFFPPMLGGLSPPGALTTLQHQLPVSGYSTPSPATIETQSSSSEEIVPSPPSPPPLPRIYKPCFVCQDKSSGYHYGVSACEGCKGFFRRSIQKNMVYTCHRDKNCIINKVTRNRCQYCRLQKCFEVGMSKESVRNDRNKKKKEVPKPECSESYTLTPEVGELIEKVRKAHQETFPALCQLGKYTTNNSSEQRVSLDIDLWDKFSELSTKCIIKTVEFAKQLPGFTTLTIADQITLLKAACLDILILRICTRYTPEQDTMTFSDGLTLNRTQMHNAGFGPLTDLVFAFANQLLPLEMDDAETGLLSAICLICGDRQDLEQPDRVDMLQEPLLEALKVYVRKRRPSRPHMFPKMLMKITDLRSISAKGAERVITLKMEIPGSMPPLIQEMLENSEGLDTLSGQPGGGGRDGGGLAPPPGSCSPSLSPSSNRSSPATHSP
Summary of the method: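 HepG2 cells transiently transfected with multiple reporter units expressing chimeric RARα-GAL4 fusion, with GAL4-UAS-driven reporters. After 24 h compound exposure, reporter mRNA induction quantified by RT-PCR and capillary electrophoresis with fluorescent labeling; gain-of-signal fitted relative to DMSO control.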

Measured: AC50

C=CC(=O)OCC(F)(F)C(F)F
active: [4] 76 µM | [5] 50.3 µM | [7] 206 µM | [8] 24.6 µM | [10] 35.5 µM and 37 µM | [13] 30 µM and 36 µM | [14] 3.8 µM
inactive: [1] | [2] | [3] | [6] | [8] | [9] | [11] | [12] | [15] | [16]

O=[N+]([O-])c1cc(Cl)ccc1Cl
inactive: [1] | [2] | [3] | [4] | [5] | [6] | [7] | [17] | [15]
active: [14] 16.1 µM

O=P1(N(CCCl)CCCl)NCCCO1 (stereo not given)
not listed: [11] | [16] | [19] | [20]
inactive: all other assays above

CCOC(=O)c1ccccc1C(=O)OCC
not listed: [7] | [11] | [14] | [16] | [17] | [20]
inactive: all other assays above

CN(C)C(=O)Cl
not listed: [7] | [14] | [17]
inactive: all other assays above

CCOc1ccc(C(C)(C)COCc2cccc(Oc3ccccc3)c2)cc1
active: [13] 697 nM | [15] 4.88 µM
not listed: [11] | [16] | [17] | [18] | [19] | [20]
inactive: all other assays above

CC(=O)CCc1ccc2c(c1)OCO2
inactive: [1] | [2] | [3] | [4] | [5] | [6] | [17] | [20] | [14] | [15]

Cc1ccc2c(c1N)C(=O)c1ccccc1C2=O
active: [4] 25.4 µM | [8] 20 µM | [9] 3.89 µM | [18] 9.4 µM | [15] 2.89 µM
not listed: [5] | [11] | [16] | [19] | [20]
inactive: all other assays above

Nc1cc2c3c(c1)C(c1ccccc1)=N[C@@H](NC(=O)c1cccnc1)C(=O)N3CC2
active: [6] 52.9 µM | [14] 48.4 µM | [15] 11.2 µM
not listed: [7] | [16] | [18] | [19] | [20]
inactive: all other assays above

CCCCN(CCCC)SN(C)C(=O)Oc1cccc2c1OC(C)(C)C2
active: [5] 31.6 µM | [8] 20 µM | [9] 32.3 µM | [10] 28.4 µM | [12] 29.8 µM | [13] 19800 nM | [14] 12.3 µM | [15] 16 µM
inactive: [1] | [2] | [3] | [4] | [6] | [17]

O=C(O)C(F)(OC(F)(F)C(F)(F)C(F)(F)F)C(F)(F)F (stereo not given)
inactive: [1] | [2] | [3] | [4] | [5] | [6] | [8] | [9] | [10] | [18] | [17] | [12] | [19] | [20] | [13] | [14] | [15] | [16]
active: [18] 8.11 µM | [13] 220 nM | [14] 102 µM

CC1=C(C(=O)Nc2ccccc2)S(=O)(=O)CCO1
active: [4] 122 µM | [5] 2.92 µM | [7] 58 µM | [14] 1.9 µM
inactive: [1] | [2] | [3] | [6] | [17] | [15]

C=C(C)C(=O)OCC1CO1 (stereo not given)
active: [5] 42.9 µM
inactive: [1] | [2] | [3] | [4] | [6] | [7] | [20] | [14]

OCC(F)(F)OC(F)(F)C(F)(F)OC(F)(F)C(F)(F)OC(F)(F)CO
active: [5] 33.2 µM | [7] 29.8 µM | [13] 5.95 µM and 35.3 µM
not listed: [19] | [20]
inactive: all other assays above
